Only some compounds are listed: those with a hit (about 18% of all), similar ones and a draw of the others.
PLK1 PBD block: qHTS for Inhibitors of PLK1-PDB (polo-like kinase 1 - polo-box domain): Primary Screen; Potency, µM, for the others: max response, negative = inhibition, actives largely listed as inhibitors; Plk1 PBD binding of FITC phosphopeptide, fluorescence polarization; 360,000 compounds, 2.8% hits; Serine/threonine-protein kinase PLK1 (Homo sapiens), P53350; note: series mostly up to about 57 µM; nearly all actives have a fitted effect of over 65% in size
TDP1 block: qHTS Assay for Inhibitors of Tyrosyl-DNA Phosphodiesterase (TDP1); Potency, µM (series often up to 130 µM), for the others: at the top dose activity change, negative = inhibition, actives largely listed as inhibitors; AID 485290, 2010; 350,000 compounds, 0.28% hits; recombinant TDP1, AlphaScreen DNA substrate cleavage; note: nearly all actives have a fitted effect of over 40% in size
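Tdp1 1 nM final; 15 min RT w/ cpd; substrate 15 nM, 5 min; beads 10 ug/ml, 10 min; AlphaScreen read. Neg ctrl: no enzyme.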
TDP1 cell CPT: qHTS for Inhibitors of human tyrosyl-DNA phosphodiesterase 1 (TDP1): qHTS in cells in presence of CPT. Potency, µM (highest dose often 46.2 µM), for inactives: at the highest dose activity change, negative = growth inhibition, usual class: inhibitors. 420,000 compounds, 12% hits. chicken DT40 Tdp1-/-;hTDP1 cells + 20 nM CPT, ATP luminescence, 48 h. AID 686979, 2013; note: nearly all actives have a fitted effect of over 55% in size
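Chicken DT40 Tdp1-/- cells complemented with human TDP1, 400 cells/well, exposed to compounds plus 20 nM camptothecin for at least 48 h at 37 C; viability read as ATP content by CellTiter-Glo luminescence.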
TDP1 cell noCPT: qHTS for Inhibitors of human tyrosyl-DNA phosphodiesterase 1 (TDP1): qHTS in cells in absence of CPT. DT40 Tdp1-/- hTDP1 cells, no CPT, ATP luminescence, 48 h. Potency, µM (highest dose often 46.2 µM), for inactives: top-dose activity change, negative = growth inhibition, usual class: inhibitors. 420,000 compounds, 15% hits; note: nearly all actives have a fitted effect of over 55% in size
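Stably hTDP1-transfected Tdp1-null chicken DT40 cells were treated with library compounds minus camptothecin and grown for at least 48 hr at 37 °C, after which cellular ATP was quantified by luminescence.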
VDR inh: Inhibitors of the vitamin D receptor (VDR): qHTS | Vitamin D3 receptor (Homo sapiens), P11473 | VDR-SRC2-3 peptide fluorescence polarization, 2 h | Potency, µM, for the others: max response, negative = inhibition, most hits filed as inhibitors | 400,000 compounds, 0.93% hits | AID 504847, 2011
Target sequence (P11473 whole entry, looked up): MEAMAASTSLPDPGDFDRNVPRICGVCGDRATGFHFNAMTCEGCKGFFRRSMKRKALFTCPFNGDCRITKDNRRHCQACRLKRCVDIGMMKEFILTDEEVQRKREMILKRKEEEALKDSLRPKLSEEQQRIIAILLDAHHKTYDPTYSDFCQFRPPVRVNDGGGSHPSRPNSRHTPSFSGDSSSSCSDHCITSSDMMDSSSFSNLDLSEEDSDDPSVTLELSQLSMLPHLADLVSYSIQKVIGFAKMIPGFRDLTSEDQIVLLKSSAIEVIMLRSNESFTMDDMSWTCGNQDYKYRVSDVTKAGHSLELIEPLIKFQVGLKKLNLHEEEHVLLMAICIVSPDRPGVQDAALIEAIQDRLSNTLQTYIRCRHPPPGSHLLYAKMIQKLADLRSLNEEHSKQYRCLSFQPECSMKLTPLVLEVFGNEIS
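Fluorescence polarization assay of small-molecule disruption of VDR binding to coregulator peptide SRC2-3. Compounds and controls pin-transferred, then read after 2 h incubation at ambient room temperature.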
GCN5L2 inh: qHTS Assay for Inhibitors of GCN5L2; AID 504327, 2011; 390,000 compounds, 0.21% hits; Potency, µM (series often up to 58.9 µM), inactives show at the highest dose activity change, negative = inhibition, actives largely listed as inhibitors; GCN5L2 HAT assay, ThioGlo1 CoA-SH fluorescence
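Fluorescence readout, Ex340nm/Em540nm: ThioGlo1 (50uM final) reacts with free CoA thiol released as 20nM GCN5L2 acetylates H3(1-25) peptide (75uM) using acetyl-CoA (70uM). Compound and enzyme sat 15 min beforehand; 20 min room-temperature reaction.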
Active calls of the source: *; ? = inconclusive; nt = no result given; [ ] = another dose, or the depositor's remark. Calls come from the whole dose curve; as a rule, active = well fitted curve in the direction sought with a large enough effect; inconclusive = small, poorly fitted or top-dose-only effect, or another doubt; inactive = no such curve, though single readings can be large; an effect the other way counts as inactive or inconclusive. % is set by controls: 0 for no effect and ±100 for the full control effect; potency is the fitted concentration of half-maximal effect.

SMILES	PLK1 PBD block	TDP1 block	TDP1 cell CPT	TDP1 cell noCPT	VDR inh	GCN5L2 inh
CC(=O)Nc1cc(-c2cccc(NS(C)(=O)=O)c2)cn2c(-c3cccc(C(F)(F)F)c3)cnc12	-8.1%	nt	18.4µM*	18.4µM*	nt	nt
COCCNc1nc(-c2ccc(N(C)C)cc2)nc2ccccc12	nt	nt	?	20.6µM*	79.4µM*	-13.2%
Cc1ccccc1NC(=O)C[n+]1cc(-c2ccccc2)n2c1CCC2	-4.8%	3.6%	9.4%	-5.4%	8.9%	-3.7%
CCOC(=O)c1ccc(NC(=O)c2ccc3c(c2)C(=O)N(CC2CCCO2)C3=O)cc1 (stereo not drawn)	-5.1%	2.1%	?	18.4µM*	-3.7%	0.4%
O=C(c1ccccc1)N1CCN(c2ncnc3c2cnn3-c2ccccc2)CC1	-10.3%	1.9%	23.1µM*	20.6µM*	-8.0%	-9.8%
Clc1ccccc1Cn1nnc2ccccc21	-6.3%	nt	-18.2%	-24.4%	-9.6%	-7.5%
Cc1ccc2nc(CSc3nnc4ccccn34)cc(=O)n2c1	-2.9%	4.6%	1.8%	6.5%	0.4%	-14.1%
CCN1C(C(=O)c2ccccc2)=C(OC(=O)COc2ccc(OC)cc2)c2ccccc2S1(=O)=O	nt	-2.5%	5.17µM*	4.61µM*	9.2%	-6.0%
COc1ccc2c(c1)cc1c(=O)n(CC(=O)NC3CC3)nc(C)n12	nt	-2.9%	-1.9%	4.0%	?	-4.7%
CC(=O)Nc1cc(-c2cccc(C(=O)NCCN(C)C)c2)cn2c(-c3ccccc3)cnc12	-13.1%	nt	?	?	nt	nt
COc1ccc(C(=O)Nc2ccc(O)c3ccccc23)cc1OC	?	nt	?	?	-9.0%	nt
O=C(C[n+]1cc(-c2ccc(F)cc2)n2c1CCC2)Nc1nc(-c2ccccc2)cs1	-0.7%	2.8%	?	?	-7.6%	0.4%
Oc1ccc(C[C@@H](CN2CCCC2CN2C(=S)NC[C@@H]2Cc2ccccc2)N2C[C@H](Cc3ccccc3)N(CC3CCCCC3)C2=S)cc1 (stereo partly drawn)	-14.9%	nt	14.6µM*	20.6µM*	nt	nt
COc1ccccc1OCC(=O)Nc1nonc1NC(=O)COc1ccccc1OC	-7.0%	2.6%	-6.4%	6.9%	-9.6%	1.5%
CCOC(=O)c1nnn(-c2ccc([N+](=O)[O-])cc2[N+](=O)[O-])c1C	-12.0%	-3.8%	11.6µM*	11.6µM*	-2.3%	-14.2%
CC(=O)c1coc2c1cc(O)c1ccccc12	-2.4%	1.0%	-23.2%	-4.8%	7.5%	-5.7%
CNc1ccc(Oc2nc([N+](=O)[O-])nn2C)cc1	-8.8%	2.7%	4.7%	-1.1%	-7.7%	-1.2%
C[C@@H]1CC=C[C@H]2[C@H]1C(=O)N(Cc1ccccc1)[C@H]2c1ccc2ccccc2c1	?	-2.4%	?	?	-9.0%	0.3%
CCOc1ccc2nc(NC(=O)CSc3nc4c(c(=O)n(C)c(=O)n4C)n3C(C)C)sc2c1	-4.8%	0.0%	23.1µM*	14.6µM*	-21.7%	-5.6%
CCOc1ccc(-c2onc(C(F)(F)F)c2-c2cscn2)c(O)c1	-2.8%	-4.0%	11.2µM*	?	-6.0%	-4.5%
CN(C)CCCNC(=O)OC1CC2CC1[C@H]1CCCCN1C2=O (stereo partly drawn)	2.9%	nt	10.7%	-17.5%	nt	nt
COC(=O)C1=C(C)N(Cc2ccccc2)[C@]23O[C@](C(=O)OC)(C(=O)N2C1c1ccccc1)C1CCOC(=O)C13 (stereo partly drawn)	nt	7.9%[21 µM]	nt	nt	nt	nt
